Results published in PubChem BioAssay (EPA / NIEHS).
The source made the active and inactive calls. How the source made its calls: active means hit-call score of the fitted dose curve at least 0.9, where 1 is the maximum; inactive means score below 0.9.

What follows are molecules tested on Insulin-like growth factor-binding protein 1 (IGFBP1), IGFBP1 (gene 3484) (assay: LTEA_HepaRG_IGFBP1: Life Technologies and Expression Analysis (LTEA) Assay for Insulin-like growth factor-binding protein 1 (IGFBP1) using HepaRG (AID 2283508)). Settings: mRNA level, 48 h; actives raise or lower the signal.
Method: LTEA_HepaRG is a cell based, multiplexed-readout assay that uses HepaRG, a human liver cell line, with measurements taken at 48 hours after chemical dosing on a 96-well plate.LTEA_HepaRG_IGFBP1 is one of 102 assay component(s) measured in the LTEA HepaRG cell culture assay. It is a marker of Cell proliferation, survival, death.Data from the assay component LTEA_HepaRG_IGFBP1 was analyzed into 1 endpoint. This assay endpoint, LTEA_HepaRG_IGFBP1, was analyzed with bidirectional fitting relative to DMSO as the negative control and baseline of activity. Using a type of inducible reporter, measures of mRNA induction for gain or loss-of-signal activity can be used to understand regulation of transcription factor activity. To generalize the intended target to other relatable targets, this assay endpoint is annotated to the transporter intended target family, where the subfamily is hormone carrier protein.
A total of 1060 chemcials from the ToxCast library were tested in eight-point concentration-response experiments. Cell culture and cytotoxicity assays were conducted at Thermo Fisher Scientific's Custom Services facility (Madison, WI). A single lot of human HepaRG cells (Thermo Fisher Scientific, Frederick, MD) was used for the cell culture experiments. 96-well format collagen type I coated plates of human HepaRG cells were prepared using established methods. Briefly, cryopreserved HepaRG cells were thawed, plated at a density of approximately 100,000 cells/well in HepaRG Thaw, Plate, and General Purpose media (HPRG770, Thermo Fisher Scientific), and incubated for 48 hours. 0.5% DMSO was selected as vehicle control to balance the requisite need of DMSO in HepaRG cultures to maintain differentiation (for example, baseline metabolism, proportions of hepatocytes vs. cholangiocytes), while enabling further hepatic receptor pathway activation (for example, PXR and CAR) in response to chemical exposure. 48 hours after plating, the culture medium was replaced with HepaRG Serum-Free Incudtion Media. Cells were exposed to each test chemical in duplicate and maintained in CO2 incubators for another 48 hours. Chemical plates were thawed to room temperature and 200x concentrations of treatment groups were prepared. 8-point conentration-reponse curves were made with the highest exposure at 100 uM, followed by half-log dilutions, all in 0.5% DMSO. Each test plate contained variouse controls, induction positive controls (1mM phenobarbital), cytotoxicity positive controls ([…] aflatoxin B1), vehicle controls (0.5% DMSO), and total lysis controls (0.5% DMSO). Cell morphology images were taken using an Essen IncuCyte FLR automated microscope, with six 96-well plates imaged in about 24 minutes. Images were captured and exported and JPEG files. Spent culture media was transfered to black-well plates for the LDH assay, and remaining media was sorted at -80 C for later use. Cells were treated with RLT buffer and frozen until shipped for gene expression analysis. Total RNA was isolated from the cell suspension in 75 uL of Buffer RLT (Qiagen, Germantown, MD 20874) by Quintiles/Expression Analysis (Durham, NC) using a custom isolation procedure. Total RNA from each plate well was transferred to a preamplification plate. Fluidigm's 96.96 Dynamic ArrayTM (Fluidigm, Amsterdam, the Netherlands) technology was used for gene expression analyses by quantitative reverse transcription polymerase chain reaction (qRT-PCR, performed by Quintiles/Expression Analysis, Durham, NC)89. Standard TaqManTM Assays (Applied Biosystems/ThermoFisher Scientific, Foster City, CA) were used to assess the expression of 93 genes selected based on their selectivity and sensitivity to important hepatic receptors known to be modulated by environmental chemicals; importance in human hepatocyte functionality; and hepatotoxicity. […]

Compound	outcome	AC50
Cc1cc(C)cc(C)c1	inactive	
O=C(N[C@H]1CN2CCC1CC2)c1ccc2c(c1)OCCO2	inactive	
CC(C)O.CC(C)O.OCCN(CCO)CCO.OCCN(CCO)CCO.[Ti]	inactive	
CCCCCCCCCCCCc1cccc(S(=O)(=O)O)c1	inactive	
O=C(O)C1(c2ccc3c(c2)OC[C@H](Cc2ccc(-c4ccccc4)cc2)[C@H]3O)CCCC1		50 µM (active)
Clc1cccc(Cl)c1	inactive	
N#Cc1cccnc1	inactive	
COc1ccccc1N	inactive	
Oc1cc(Cl)c(Cl)cc1Cl	inactive	
Oc1c(Cl)cc(Cl)cc1Cl	inactive	
OCCN(CCO)CCO	inactive	
CC(C)(C)c1ccccc1O	inactive	
CN(C)C(=S)S	inactive	
Clc1cccc(Cl)c1Cl	inactive	
